# Measurements as given in PubChem BioAssay AID1159577 (Broad Institute, 2015).
# In all, about 1,300 compounds went through this assay and about 240 (18%) were called active. About 8% were inconclusive and are not listed. Not all results are given here. Entries with a potency or affinity are not part of this list. Values without a mark were called inactive. No rule for the calls is given here.
# Test: HepG2 cell cytotoxicity, dose response, cytotoxicity control, cherry-picked samples (AID 1159577);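 also: 0% = neutral control wells and -100% = positive control wells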
# Conditions: HepG2 cytotoxicity counterscreen, plate reader; series mostly up to 19.5 µM; activity change, negative = cytotoxicity: at the top concentration
row,SMILES,"activity change, negative = cytotoxicity"
1,O=C(C[C@@H]1C[C@H]2c3cc(NC(=O)Nc4ccccc4)ccc3O[C@H]2[C@H](CO)O1)NCc1ccccc1,-34.5%
2,O=C(c1cccnc1)N1CC(=O)N2[C@H](C1)[C@@H](c1ccc(-c3cccnc3)cc1)[C@@H]2CO,2.75%
3,CN1c2ccc(-c3ccccc3)cc2[C@@H]2[C@@H](CCN2C(=O)c2ccccc2)[C@H]1CO,4.78%
4,COc1ccc(NC(=O)N2CCCCN3[C@H](CO)[C@H](c4ccc(-c5ccccc5F)cc4)[C@@H]3C2)cc1,-16.4%
5,CCS(=O)(=O)N1CCCCN2[C@H](CO)[C@@H](c3ccc(-c4cccc(C#N)c4)cc3)[C@@H]2C1,7.54%
6,CCS(=O)(=O)N1CC(=O)N2[C@H](CO)[C@@H](c3ccc(-c4ccccc4F)cc3)[C@@H]2C1,5.53%
7,Cc1cccc(S(=O)(=O)N2CCCCN3[C@H](C2)[C@@H](c2ccc(-c4cccnc4)cc2)[C@@H]3CO)c1,22.7%
8,N#C[C@@H]1[C@H](c2ccccc2/C=C/c2ccccc2)[C@H](CO)N1S(=O)(=O)c1ccc(F)cc1,-7.03%
9,CCCC(=O)Nc1ccc2c(c1)OC[C@@H](C)N(Cc1cccc(F)c1)C[C@@H](C)[C@H](OC)CN(C)C2=O,13.8%
10,CC(C)NC(=O)N1[C@H](CO)[C@@H](c2ccccc2)C12CN(Cc1ccc(Cl)cc1)C2,-15.9%
11,CO[C@H]1CN(C)C(=O)c2cc(NC(=O)Cc3ccccc3)ccc2OC[C@H](C)N(C(=O)c2ccccc2F)C[C@H]1C,-0.533%
12,CCCNC(=O)Nc1ccc2c(c1)OC[C@H](C)N(Cc1ccc(-c3ccccn3)cc1)C[C@H](C)[C@H](OC)CN(C)C2=O,14.3%
13,COc1cccc(S(=O)(=O)N2CCC3(CC2)CN[C@H](CO)c2[nH]c4cc(OC)ccc4c23)c1,3.97% [at 21 µM]
14,C[C@@H]1CN([C@H](C)CO)S(=O)(=O)c2ccc(C#Cc3ccccc3)cc2O[C@H]1CN(C)C(=O)C1CC1,-11.3%
15,CO[C@@H]1CN(C)C(=O)c2ccc(NC(=O)c3ccc4c(c3)OCO4)cc2OC[C@@H](C)N(Cc2ccc3c(c2)OCO3)C[C@H]1C,21.5%
16,COc1ccc2c3c([nH]c2c1)[C@@H](CO)N(Cc1cc(F)ccc1F)CC31CCN(C(=O)C2CCC2)CC1,1.16%
17,CCS(=O)(=O)N1CCCCN2[C@H](CO)[C@H](c3ccc(-c4cccc(C#N)c4)cc3)[C@@H]2C1,-8.99%
18,CCS(=O)(=O)N1CCCCN2[C@H](CO)[C@H](c3ccc(-c4cccc(C#N)c4)cc3)[C@H]2C1,-1.59%
19,O=C(c1cnccn1)N1CC(=O)N2[C@@H](CO)[C@H](c3ccc(C#CCc4ccccc4)cc3)[C@@H]2C1,-3.35%
20,C[C@H]1CN([C@@H](C)CO)C(=O)c2cc(NC(=O)Nc3ccc(C(F)(F)F)cc3)ccc2O[C@@H]1CN(C)C(=O)Nc1cccc2ccccc12,13.6%
21,CCCC#Cc1ccc(CC[C@H]2O[C@H]3CC[C@H](CO)O[C@H]3C[C@@H]2n2cc(C(C)(C)O)nn2)cc1,-0.199%
22,COc1ccccc1NC(=O)N1CCCCN2[C@H](C1)[C@H](c1ccc(C#CC3CC3)cc1)[C@@H]2CO,21.3%
23,COc1ccccc1NC(=O)N1CCCCN2[C@@H](CO)[C@H](c3ccc(C#CC4CC4)cc3)[C@@H]2C1,-11.9%
24,O=C(Nc1ccccc1F)N1CC(=O)N2[C@H](CO)[C@@H](c3ccc(-c4ccccc4)cc3)[C@H]2C1,16.1%

row,SMILES,"activity change, negative = cytotoxicity"
1,O=C(Nc1cccc(F)c1)N1CC(=O)N2[C@H](C1)[C@@H](c1ccc(C#CC3CC3)cc1)[C@@H]2CO,12.5%
2,CO[C@H]1CN(C)C(=O)c2cc(NC(=O)C3CC3)ccc2OC[C@H](C)N(Cc2cc(F)ccc2F)C[C@H]1C,10.8%
3,COCC(=O)N1[C@@H](C#N)[C@H](c2ccccc2-c2ccccc2)[C@@H]1CO,-10.8% [at 21 µM]
4,CCCC#Cc1ccc2c(c1)[C@@H]1[C@@H](CCN1S(=O)(=O)c1ccccc1C)[C@@H](CO)N2,6.95% [at 21 µM]
5,COc1ccc2c3c([nH]c2c1)[C@H](CO)N(Cc1cc(F)ccc1F)CC31CN(C(=O)C2CCC2)C1,9.59%
6,COc1ccc(-c2ccccc2[C@H]2[C@@H](C#N)N(C(=O)C3CCCCC3)[C@H]2CO)cc1,1.19%
7,C[C@@H]1CN([C@H](C)CO)C(=O)c2cccc(NC(=O)c3ccc(-c4nccs4)cc3)c2O[C@H]1CN(C)Cc1ccc2c(c1)OCO2,0.334%
8,CCC(=O)N1[C@H](CO)[C@H](c2ccc(C3=CCCCC3)cc2)[C@H]1CNCC1CCC1,-15%
9,N#C[C@@H]1[C@H](c2ccc(C3=CCCC3)cc2)[C@@H](CO)N1C(=O)NC1CCCC1,-23.9%
10,CCCNC(=O)N1[C@H](C#N)[C@H](c2ccc(C3=CCCCC3)cc2)[C@H]1CO,-10.4% [at 21 µM]
11,N#C[C@@H]1[C@@H](c2ccc(C3=CCCCC3)cc2)[C@H](CO)N1C(=O)NC1CCCC1,3.23%
12,CCCNC[C@H]1[C@@H](c2ccc(C3=CCCCC3)cc2)[C@@H](CO)N1C(=O)C1CCC1,-12.2%
13,OC[C@@H]1[C@H](c2ccc(C3=CCCC3)cc2)[C@@H](CNC2CCCC2)N1CC1CC1,-13.2%
14,C/C=C/c1ccc([C@H]2[C@@H](CO)N(C(=O)C3CCCC3)[C@H]2CNCCC)cc1,-0.865% [at 21 µM]
15,CCCNC(=O)N1[C@H](C#N)[C@@H](c2ccccc2C2=CCCC2)[C@@H]1CO,-20.4% [at 21 µM]
16,COc1ccc(C#Cc2cccc(-c3nc(C(=O)NCc4ccc5c(c4)OCO5)cc4c3[C@@H](CCO)N(S(=O)C(C)(C)C)C4)c2)cc1OC (stereo not given in full),8.9%
17,C[C@H]1CN([C@@H](C)CO)C(=O)c2c(c3ccccc3n2C)-c2ccccc2CO[C@@H]1CN(C)C(=O)Nc1cccc(F)c1,-4.89%
18,Cc1ccc(S(=O)(=O)N(C)C[C@H]2Oc3cc(C#Cc4ccncc4)ccc3S(=O)(=O)N([C@@H](C)CO)C[C@@H]2C)cc1,4.85%
19,CO[C@@H]1CN(C)C(=O)c2ccc(NC(=O)Nc3ccccc3F)cc2OC[C@@H](C)N(CCC(F)(F)F)C[C@H]1C,35.7% [at 21 µM]
20,CO[C@H]1CN(C)C(=O)c2ccc(NS(=O)(=O)CC(F)(F)F)cc2OC[C@H](C)N(C)C[C@@H]1C,0.408% [at 21 µM]
21,COc1ccc(C#Cc2ccc([C@@H]3[C@@H](CO)N4C(=O)CN(C(=O)c5ccccc5)C[C@H]34)cc2)cc1,-1.78%
22,COc1cccc(C#Cc2ccc([C@H]3[C@@H](CO)N(C(=O)C4CCC4)[C@H]3C#N)cc2)c1,6.14%
23,C[C@H]1CN([C@@H](C)CO)C(=O)c2cc(NC(=O)Nc3cccc4ccccc34)ccc2O[C@H]1CN(C)C(=O)Nc1ccc(C(F)(F)F)cc1,4.51%
24,C[C@@H]1CN([C@H](C)CO)C(=O)c2cccc(NC(=O)Nc3cccc4ccccc34)c2O[C@@H]1CN(C)C(=O)Nc1ccc(C(F)(F)F)cc1,2.88%

row,SMILES,"activity change, negative = cytotoxicity"
1,COc1ccccc1S(=O)(=O)N[C@H]1CC[C@@H](CCn2cc(C3CCCC3)nn2)O[C@@H]1CO,7%
2,COc1cccc(-c2cn(CC[C@@H]3CC[C@@H](NS(=O)(=O)c4ccccc4Cl)[C@H](CO)O3)nn2)c1,1.93%
3,COc1ccc(C#Cc2cccc(-c3nc(C(=O)N[C@@H]4CCN(Cc5ccccc5)C4)cc4c3[C@H](CCO)N(S(=O)C(C)(C)C)C4)c2)cc1OC (stereo not given in full),-5.33%
4,O=C(Nc1ccc(F)cc1)N1CCCCN2[C@H](C1)[C@H](c1ccc(C#Cc3ccccc3)cc1)[C@@H]2CO,-8.08%
5,O=C(Nc1ccc(F)cc1)N1CCCCN2[C@H](CO)[C@H](c3ccc(C#Cc4ccccc4)cc3)[C@@H]2C1,5.78%
6,CCC(=O)N1CC2(C1)[C@H](c1ccccc1)[C@H](CO)N2Cc1ccccc1OC,-15.2%
7,CC(C)(C)[S@](=O)N1Cc2cc(C(=O)NCc3ccccc3F)nc(-c3cccc(-c4ccncc4)c3)c2[C@@H]1CCO,3.09% [at 21 µM]
8,COc1ccc(-c2ccc([C@@H]3[C@@H](CO)N4CCCCN(C(=O)c5ccc6c(c5)OCO6)C[C@@H]34)cc2)cc1,-15.9%
9,COc1ccc(CNC(=O)c2cc3c(c(-c4cccc(-c5cccc(C#N)c5)c4)n2)[C@H](CCO)N([S@@](=O)C(C)(C)C)C3)cc1,8.03% [at 21 µM]
10,C[C@H]1CN([C@@H](C)CO)C(=O)c2c(c3ccccc3n2C)-c2ccccc2CO[C@H]1CN(C)S(=O)(=O)c1ccc([N+](=O)[O-])cc1,24.4%
11,N#C[C@@H]1[C@H](c2ccccc2-c2ccc(F)cc2)[C@H](CO)N1C(=O)NC1CCCC1,-6.01% [at 21 µM]
12,Cc1ccccc1S(=O)(=O)N(C)C[C@H]1OCc2ccccc2-c2ccccc2C(=O)N([C@@H](C)CO)C[C@H]1C,14.9%
13,CO[C@@H]1CN(C)C(=O)c2cc(NC(=O)c3nc4ccccc4s3)ccc2OC[C@H](C)NC[C@H]1C,-7.06% [at 18 µM]
14,CO[C@H]1CN(C)C(=O)c2cc(NC(=O)c3nc4ccccc4s3)ccc2OC[C@H](C)NC[C@@H]1C,3.64%
15,CO[C@@H]1CN(C)C(=O)c2ccc(NC(=O)C3CC3)cc2OC[C@@H](C)N(Cc2cc(F)ccc2F)C[C@H]1C,28.2%
16,COc1ccc(C#Cc2ccc3c(c2)[C@@H]2[C@@H](CCN2C(=O)C2CCCC2)[C@@H](CO)N3)cc1,-3.3%
17,CCC(=O)N1CC2(C1)CN(Cc1ccccc1Cl)[C@@H](CO)c1[nH]c3cc(OC)ccc3c12,-18%
18,COc1ccccc1NC(=O)N1CC[C@H]2[C@@H]1c1cc(C#Cc3ccc(F)cc3)ccc1N(C)[C@H]2CO,0.332%
19,C[C@H]1CN([C@@H](C)CO)C(=O)c2c(c3ccccc3n2C)-c2ccccc2CO[C@@H]1CN(C)S(=O)(=O)c1ccccc1F,26.4%
20,COc1cccc(NC(=O)Nc2ccc3c(c2)C(=O)N(C)C[C@@H](OC)[C@H](C)CN[C@@H](C)CO3)c1,14.9%
21,CO[C@@H]1CN(C)C(=O)c2ccc(NC(=O)c3ccc(F)cc3)cc2OC[C@@H](C)N(C(=O)c2ccc(F)cc2)C[C@@H]1C,-17.4%
22,CO[C@@H]1CN(C)C(=O)c2cc(NC(=O)c3ccc(Oc4ccccc4)cc3)ccc2OC[C@H](C)NC[C@@H]1C,-20.5%
